# According to the supplement of paper PMC10849652:
# Of roughly 7,900 targets only a part is listed; those with a hit were picked by preference. About 0.6% of all pairs of compound and target were hits. Unmarked numbers belong to inactive results.
# Tests used:
# Test in all cases: log2 fold change, soluble protein after heating vs DMSO (PISA); higher = thermal stabilisation; K562 cells, 10 uM, 30 min; active = over 0.2 and 3.5 SD of the protein, either way, in both replicates (recomputed)
# [1] = compound: CC[C@@H]1C(=O)N(C)c2cnc(Nc3ccc(C(=O)NC4CCN(C)CC4)cc3OC)nc2N1C1CCCC1
# How it was run: (§1)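 Values are thermal stability changes relative to control samples and are taken from duplicates. They are stated as log2 fold changes. Before quantification by TMTpro 16plex LC-MS/MS with equalised channel sums, K562 cells at 2×10^6 cells/mL were treated with 10 μM compound for 30 min, heated in aliquots for 3 min across 48°C-58°C, pooled, extracted in PBS with 0.5% NP-40 at 4°C, and centrifuged at 21,000xg for 90 min to give the soluble supernatant.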
# volasertib = compound: CC[C@@H]1C(=O)N(C)c2cnc(Nc3ccc(C(=O)N[C@H]4CC[C@H](N5CCN(CC6CC6)CC5)CC4)cc3OC)nc2N1C(C)C [volasertib]
# How it was run: as §1
# [2] = compound: CC[C@H](C)N1C=C(C2=C(C=C(C=C21)C3=CN=C(C=C3)N4CCNCC4)C(=O)NCC5=C(C=C(NC5=O)C)C)C
# How it was run: as §1
# epoxomicin = compound: CC[C@H](C)[C@@H](C(=O)N[C@@H]([C@@H](C)O)C(=O)N[C@@H](CC(C)C)C(=O)[C@]1(CO1)C)NC(=O)[C@H]([C@@H](C)CC)N(C)C(=O)C [epoxomicin]
# How it was run: as §1
# [3] = compound: CCn1c(C(=O)N(C2CC2)C2CC2)cc2c3c(ncn3C)c(Nc3cc(C)n(C)n3)nc21
# How it was run: as §1
# [4] = compound: CCn1cc(-c2ccnc3[nH]c(-c4cccc(CN(C)C)c4)cc23)c(-c2ccc(NC(=O)N(C)C)cc2)n1
# How it was run: as §1
# [5] = compound: CN(C)CC(=O)Nc1ccc2[nH]c(=O)c3ccccc3c2c1
# How it was run: as §1
# rosiglitazone = compound: CN(CCOC1=CC=C(C=C1)C[C@H]2C(=O)NC(=O)S2)C3=CC=CC=N3 (racemic) [rosiglitazone]
# How it was run: as §1
# [6] = compound: CN1C2=C(C3=C1C(=O)N(N=C3)CC4=CC(=CC=C4)N)SC(=C2)S(=O)C
# How it was run: as §1
# [7] = compound: CN1CCC(CNc2ccc3ncc(-c4cccc(OC(F)(F)F)c4)n3n2)CC1
# How it was run: as §1
# Chain of UniProt Q13464 (Q13464 whole entry, looked up): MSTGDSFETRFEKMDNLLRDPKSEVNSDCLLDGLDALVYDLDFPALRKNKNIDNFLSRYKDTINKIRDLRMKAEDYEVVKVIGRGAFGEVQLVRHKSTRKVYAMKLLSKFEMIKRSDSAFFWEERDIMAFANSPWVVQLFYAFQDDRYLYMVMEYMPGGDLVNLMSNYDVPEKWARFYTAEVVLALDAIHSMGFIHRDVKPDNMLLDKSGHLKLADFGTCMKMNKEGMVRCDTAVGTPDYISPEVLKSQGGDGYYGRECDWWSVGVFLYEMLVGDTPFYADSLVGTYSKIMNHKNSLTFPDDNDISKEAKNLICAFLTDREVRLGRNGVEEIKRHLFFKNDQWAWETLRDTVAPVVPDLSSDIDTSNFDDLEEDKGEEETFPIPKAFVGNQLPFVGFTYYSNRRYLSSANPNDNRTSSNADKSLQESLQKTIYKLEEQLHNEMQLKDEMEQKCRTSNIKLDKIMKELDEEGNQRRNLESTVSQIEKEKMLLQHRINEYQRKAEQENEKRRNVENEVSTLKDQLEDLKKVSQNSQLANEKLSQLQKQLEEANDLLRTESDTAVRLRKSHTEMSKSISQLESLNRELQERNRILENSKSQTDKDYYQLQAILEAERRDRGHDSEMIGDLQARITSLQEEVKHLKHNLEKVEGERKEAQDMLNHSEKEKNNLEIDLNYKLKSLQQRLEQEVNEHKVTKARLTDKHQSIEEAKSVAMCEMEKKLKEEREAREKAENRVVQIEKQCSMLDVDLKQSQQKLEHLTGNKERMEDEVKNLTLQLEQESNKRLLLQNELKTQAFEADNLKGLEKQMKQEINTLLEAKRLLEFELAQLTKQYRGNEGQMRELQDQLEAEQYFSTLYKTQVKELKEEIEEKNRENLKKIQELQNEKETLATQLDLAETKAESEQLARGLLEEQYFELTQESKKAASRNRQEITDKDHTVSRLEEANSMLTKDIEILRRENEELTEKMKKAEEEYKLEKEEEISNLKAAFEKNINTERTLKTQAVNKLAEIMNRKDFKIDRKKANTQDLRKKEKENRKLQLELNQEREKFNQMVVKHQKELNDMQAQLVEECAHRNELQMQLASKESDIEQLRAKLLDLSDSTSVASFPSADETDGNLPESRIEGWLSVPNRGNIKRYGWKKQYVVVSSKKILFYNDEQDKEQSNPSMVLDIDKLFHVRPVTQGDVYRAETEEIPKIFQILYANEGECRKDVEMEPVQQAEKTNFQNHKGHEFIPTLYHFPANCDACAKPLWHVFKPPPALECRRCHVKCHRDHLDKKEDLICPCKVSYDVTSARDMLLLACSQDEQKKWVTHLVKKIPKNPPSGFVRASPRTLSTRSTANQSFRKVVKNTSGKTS
# Chain of UniProt P61586 (P61586 whole entry, looked up): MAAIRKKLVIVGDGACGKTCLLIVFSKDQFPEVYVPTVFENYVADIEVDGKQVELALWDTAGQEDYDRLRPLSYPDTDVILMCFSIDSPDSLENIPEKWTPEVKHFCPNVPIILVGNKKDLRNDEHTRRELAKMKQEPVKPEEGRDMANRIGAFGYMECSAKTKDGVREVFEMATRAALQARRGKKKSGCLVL
# Chain of UniProt Q9BQY4 (Q9BQY4 whole entry, looked up): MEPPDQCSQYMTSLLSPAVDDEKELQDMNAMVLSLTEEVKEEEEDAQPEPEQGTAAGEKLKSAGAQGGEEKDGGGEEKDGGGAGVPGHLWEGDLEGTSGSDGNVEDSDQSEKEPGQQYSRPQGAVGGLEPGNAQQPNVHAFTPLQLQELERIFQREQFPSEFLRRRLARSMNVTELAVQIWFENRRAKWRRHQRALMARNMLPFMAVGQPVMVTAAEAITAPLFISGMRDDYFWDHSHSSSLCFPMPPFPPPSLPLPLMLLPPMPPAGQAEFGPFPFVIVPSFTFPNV
# Chain of UniProt P11233 (P11233 whole entry, looked up): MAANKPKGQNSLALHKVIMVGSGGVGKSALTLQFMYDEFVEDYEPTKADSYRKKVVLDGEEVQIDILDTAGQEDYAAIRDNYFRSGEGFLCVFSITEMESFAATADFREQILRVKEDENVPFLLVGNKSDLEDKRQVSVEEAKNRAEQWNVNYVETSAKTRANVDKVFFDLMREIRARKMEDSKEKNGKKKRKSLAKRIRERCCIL
# Chain of UniProt Q7L4I2 (Q7L4I2 whole entry, looked up): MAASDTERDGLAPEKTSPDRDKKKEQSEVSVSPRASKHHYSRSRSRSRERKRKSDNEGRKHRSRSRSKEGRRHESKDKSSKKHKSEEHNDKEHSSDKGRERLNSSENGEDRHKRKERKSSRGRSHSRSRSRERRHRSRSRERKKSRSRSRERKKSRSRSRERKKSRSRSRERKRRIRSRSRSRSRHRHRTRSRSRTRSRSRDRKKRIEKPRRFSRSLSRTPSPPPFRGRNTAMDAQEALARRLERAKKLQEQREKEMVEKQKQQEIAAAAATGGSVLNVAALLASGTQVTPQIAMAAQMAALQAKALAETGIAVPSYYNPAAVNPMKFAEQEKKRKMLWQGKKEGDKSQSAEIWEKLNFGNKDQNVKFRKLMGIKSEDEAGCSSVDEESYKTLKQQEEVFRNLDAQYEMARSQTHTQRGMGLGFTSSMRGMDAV
# Chain of UniProt Q5VUM1 (Q5VUM1 whole entry, looked up): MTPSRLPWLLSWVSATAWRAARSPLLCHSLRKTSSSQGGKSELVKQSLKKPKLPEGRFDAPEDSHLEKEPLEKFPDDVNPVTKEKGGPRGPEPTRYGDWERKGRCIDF
# Chain of UniProt P60602 (P60602 whole entry, looked up): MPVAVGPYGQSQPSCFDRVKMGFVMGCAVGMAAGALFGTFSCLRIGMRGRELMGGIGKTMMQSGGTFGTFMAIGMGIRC
# Chain of UniProt Q9BWJ5 (Q9BWJ5 whole entry, looked up): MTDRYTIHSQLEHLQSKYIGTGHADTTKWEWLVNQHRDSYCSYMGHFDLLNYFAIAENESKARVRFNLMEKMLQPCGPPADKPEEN
# Chain of UniProt O94885 (O94885 whole entry, looked up): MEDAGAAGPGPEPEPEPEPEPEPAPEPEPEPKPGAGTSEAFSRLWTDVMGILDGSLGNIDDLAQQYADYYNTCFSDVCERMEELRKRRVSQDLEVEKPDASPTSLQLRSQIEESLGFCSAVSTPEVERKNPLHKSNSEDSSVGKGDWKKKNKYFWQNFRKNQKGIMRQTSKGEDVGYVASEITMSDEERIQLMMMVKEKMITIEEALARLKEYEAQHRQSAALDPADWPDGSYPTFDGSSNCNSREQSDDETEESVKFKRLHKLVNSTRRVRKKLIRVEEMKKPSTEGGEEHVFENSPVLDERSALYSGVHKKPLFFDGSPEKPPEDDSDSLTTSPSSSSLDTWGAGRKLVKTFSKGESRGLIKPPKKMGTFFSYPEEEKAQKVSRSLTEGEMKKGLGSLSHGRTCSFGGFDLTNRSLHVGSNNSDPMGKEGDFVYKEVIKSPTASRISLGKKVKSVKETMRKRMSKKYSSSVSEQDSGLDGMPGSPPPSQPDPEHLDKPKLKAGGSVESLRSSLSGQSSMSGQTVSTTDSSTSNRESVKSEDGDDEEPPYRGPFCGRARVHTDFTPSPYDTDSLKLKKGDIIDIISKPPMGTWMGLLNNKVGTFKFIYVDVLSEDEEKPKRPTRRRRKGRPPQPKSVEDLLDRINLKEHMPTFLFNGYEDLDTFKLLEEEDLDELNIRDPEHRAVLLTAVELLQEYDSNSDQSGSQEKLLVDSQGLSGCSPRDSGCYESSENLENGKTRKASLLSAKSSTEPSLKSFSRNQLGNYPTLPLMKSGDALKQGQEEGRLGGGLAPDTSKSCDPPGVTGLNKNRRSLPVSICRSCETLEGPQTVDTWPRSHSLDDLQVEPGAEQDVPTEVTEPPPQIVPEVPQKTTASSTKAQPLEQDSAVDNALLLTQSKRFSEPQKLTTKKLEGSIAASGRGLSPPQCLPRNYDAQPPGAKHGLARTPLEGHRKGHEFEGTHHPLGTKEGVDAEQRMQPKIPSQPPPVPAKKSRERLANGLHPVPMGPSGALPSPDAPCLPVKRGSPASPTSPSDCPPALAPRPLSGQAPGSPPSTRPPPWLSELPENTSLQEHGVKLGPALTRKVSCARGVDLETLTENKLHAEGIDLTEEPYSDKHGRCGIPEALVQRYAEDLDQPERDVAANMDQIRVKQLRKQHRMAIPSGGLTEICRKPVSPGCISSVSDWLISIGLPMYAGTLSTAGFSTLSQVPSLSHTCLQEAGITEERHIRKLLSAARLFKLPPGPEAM
# Chain of UniProt Q9BXP2 (Q9BXP2 whole entry, looked up): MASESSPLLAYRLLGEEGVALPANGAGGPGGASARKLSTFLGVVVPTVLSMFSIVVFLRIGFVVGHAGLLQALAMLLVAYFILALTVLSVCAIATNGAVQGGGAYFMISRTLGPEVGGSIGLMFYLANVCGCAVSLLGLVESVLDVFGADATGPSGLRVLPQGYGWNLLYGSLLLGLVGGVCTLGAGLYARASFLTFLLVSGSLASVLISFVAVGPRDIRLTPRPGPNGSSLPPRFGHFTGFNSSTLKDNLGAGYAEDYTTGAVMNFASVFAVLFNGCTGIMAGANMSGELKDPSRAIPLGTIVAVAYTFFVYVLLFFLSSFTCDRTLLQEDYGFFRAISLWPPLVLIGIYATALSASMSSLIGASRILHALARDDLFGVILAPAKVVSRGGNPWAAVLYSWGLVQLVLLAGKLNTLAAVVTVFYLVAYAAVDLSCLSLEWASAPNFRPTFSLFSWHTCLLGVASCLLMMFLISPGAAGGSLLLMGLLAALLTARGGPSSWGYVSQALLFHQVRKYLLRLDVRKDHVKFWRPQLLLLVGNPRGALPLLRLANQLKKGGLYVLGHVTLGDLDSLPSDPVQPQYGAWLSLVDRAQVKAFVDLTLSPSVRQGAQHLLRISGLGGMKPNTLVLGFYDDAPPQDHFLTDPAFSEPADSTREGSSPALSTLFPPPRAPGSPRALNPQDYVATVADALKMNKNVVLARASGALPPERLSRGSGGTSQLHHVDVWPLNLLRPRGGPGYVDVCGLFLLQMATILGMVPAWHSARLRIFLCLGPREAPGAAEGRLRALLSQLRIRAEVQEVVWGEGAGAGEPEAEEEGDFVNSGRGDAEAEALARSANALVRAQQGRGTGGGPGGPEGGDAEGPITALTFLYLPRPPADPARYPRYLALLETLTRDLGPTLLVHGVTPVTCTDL
Target,log2 fold change [1],log2 fold change (volasertib),log2 fold change [2],log2 fold change (epoxomicin),log2 fold change [3],log2 fold change [4],log2 fold change [5],log2 fold change (rosiglitazone),log2 fold change [6],log2 fold change [7]
RRS1 (UniProt Q15050),0.291,0.286,0.023,-0.381,0.051,0.143,-0.029,-0.147,0.28,0.268
RAB3IL1 (UniProt Q8TBN0),-0.018,-0.136,-0.001,-0.001,-0.014,-0.15,0.009,0.029,-0.035,0.013
ROCK1 (UniProt Q13464),-0.005,-0.083,0.005,-0.011,0.002,-0.05,-0.011,0.042,0.031,0.096
RBM27 (UniProt Q9P2N5),-0.141,-0.296 (active),0.014,0.014,-0.11,0.001,0.027,0.055,-0.013,-0.068
RPS12 (UniProt P25398),0.108,0.219,0.038,-0.021,-0.002,0.063,-0.028,-0.037,0.064,0.079
RDH11 (UniProt Q8TC12),-0.213,-0.543 (active),0.015,0.045,-0.024,-0.072,0.037,-0.041,0.027,-0.466 (active)
SHCBP1 (UniProt Q8NEM2),-0.013,-0.052,0.102,-0.008,-0.084,0.117,0.111,-0.028,0.056,-0.139
RSRC2 (UniProt Q7L4I2),0.003,-0.032,-0.022,0.031,0.006,-0.043,0.007,0.008,-0.028,-0.025
RHOA (UniProt P61586),-0.098,0.134,0.065,0.049,0.024,0.071,-0.025,-0.057,-0.037,0.01
RAC3 (UniProt P60763),0.039,0.075,-0.082,-0.008,0.051,-0.149,0,0,-0.095,0.035
RSF1 (UniProt Q96T23),-0.138,-0.358,0.012,0.165,-0.097,-0.098,0.141,0.006,-0.008,-0.109
SEC31A (UniProt O94979),-0.035,-0.354 (active),0.021,0.034,-0.044,0.018,0.046,0.018,0.051,-0.11
RALA (UniProt P11233),0.084,0.025,-0.044,-0.054,0.021,0.029,-0.029,-0.021,-0.115,0.434 (active)
SEC24A (UniProt O95486),-0.077,-0.253 (active),0.018,0.055,-0.05,0.003,0.065,0.051,-0.054,-0.029
RICTOR isoform 3 (UniProt Q6R327),-0.271,-0.758 (active),-0.033,0.064,-0.585,-0.083,,,0.265,-0.169
REL (UniProt Q04864),0.045,-0.176,-0.022,0.043,-0.062,0.159,0.003,0.063,0.011,0.141
RNF14 (UniProt Q9UBS8),-0.054,-0.288 (active),0.037,-0.075,0.002,-0.032,-0.019,0.032,-0.049,-0.025
SF3B5 (UniProt Q9BWJ5),0.089,-0.14,-0.057,0.426 (active),0.042,0.035,0.006,-0.044,0.082,0.035
SASH1 (UniProt O94885),-0.136,-0.308 (active),0.044,-0.075,-0.012,0.027,0.042,0.044,0.054,-0.29
SLC12A9 (UniProt Q9BXP2),0.014,-0.034,-0.016,0.059,0.037,-0.016,-0.02,0.034,-0.075,-0.136
RAB8B (UniProt Q92930),0.036,0.033,-0.039,0.229,-0.011,0.003,0.013,0.085,-0.05,0.227
SIRT2 (UniProt Q8IXJ6),0.077,0.624 (active),0.043,-0.015,-0.017,-0.038,0.009,0.033,-0.041,-0.025
REEP4 (UniProt Q9H6H4),-0.023,-0.043,-0.011,-0.08,0.024,0.051,-0.015,-0.033,0.079,-0.134
RPS18 (UniProt P62269),0.158,0.3,-0.011,-0.111,-0.029,0.057,-0.036,-0.11,0.096,0.11
RPTOR (UniProt Q8N122),-0.116,-0.237 (active),0.064,0.034,0.001,-0.08,0.03,0.034,-0.037,-0.197
RBBP6 (UniProt Q7Z6E9),-0.061,-0.068,0.013,-0.001,-0.023,-0.003,0.024,0.014,,-0.014
RHOXF2 (UniProt Q9BQY4),0.014,0.061,-0.046,0.024,-0.079,0.086,-0.028,-0.013,0.074,-0.073
SAMSN1 isoform 3 (UniProt Q9NSI8),-0.069,-0.153,0.026,0.018,-0.02,-0.065,0.017,0.067,0,-0.253 (active)
ROMO1 (UniProt P60602),0.033,0.01,-0.06,-0.178,0.024,-0.023,,-0.023,0.125,0.049
SDHAF4 (UniProt Q5VUM1),0.013,0.075,-0.045,-0.066,0.162,,,0.048,-0.014,
